Assay [1] can be described thus: NCI Yeast Anticancer Drug Screen. Data for the rad50 strain (AID 155).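 Note: 0% = growth of vehicle-only cultures of the same strain.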 The following applies: S. cerevisiae rad50 strain growth inhibition; at 50.0 µM; hits give high values. In outline:
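Yeast carrying a defined DNA repair defect were exposed to test compounds, and growth was compared with vehicle-treated controls to give percent inhibition.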

The nature of assay [2]: NCI Yeast Anticancer Drug Screen. Data for the mec2-1 strain (AID 157). Particulars: S. cerevisiae mec2-1 strain, at 50.0 µM, hits give high values. In outline: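 Mutant yeast (mec2-1) grown with compound; growth inhibition relative to vehicle control reported.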
A short description of assay [3]: NCI Yeast Anticancer Drug Screen. Data for the sgs1 mgt1 strain (AID 161).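 Note: 0% = growth of cultures given vehicle only.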 The following applies: S. cerevisiae sgs1 mgt1 strain, at 50.0 µM, hits give high values. In outline:
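Yeast cells carrying a defined DNA-repair defect were exposed to test compounds. Growth inhibition was measured relative to vehicle-treated controls.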

Assay [4] can be described thus: NCI Yeast Anticancer Drug Screen. Data for the cln2 rad14 strain (AID 165).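 Note: 0% = growth equal to vehicle treated cultures.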 The following applies: S. cerevisiae cln2 rad14 strain, at 50.0 µM, hits give high values. In outline:
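Readout is yeast growth inhibition versus vehicle-treated controls, using a strain with cln2 and rad14 alterations exposed to compound.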

A short description of assay [5]: NCI Yeast Anticancer Drug Screen. Data for the bub3 strain (AID 167). The following applies: S. cerevisiae bub3 mutant strain, at 50.0 µM, hits give high values. In outline: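 Compounds were applied to a genetically altered yeast strain carrying a cell-cycle control defect. Growth inhibition was scored against vehicle-treated controls.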
A short description of assay [6]: NCI Yeast Anticancer Drug Screen. Data for the mlh1 rad18 strain (AID 175). Particulars: S. cerevisiae mlh1 rad18 strain growth inhibition; at 50.0 µM; hits give high values. In outline:
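Genetically defined yeast (DNA repair-deficient) exposed to compounds; growth inhibition determined relative to vehicle.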

This is part of a sample that, as a whole, favours compounds with a hit. Of some 79,000 tested, about 15% had one in any assay. Unmarked numbers belong to inactive results. The source made the active and inactive calls. Cut-off read from the data, not from the text of the source: active = growth inhibition above about 70%; inactive = the rest.

In the case of `Cc1ccc(C(=O)Oc2ccccc2)cc1N=NN(C)C`, the growth inhibition is -20.7% in assay [1]; -49% in assay [2]; -56.8% in assay [3]; 25.5% in assay [4]; -29.8% in assay [5]; -24.1% in assay [6].
Turning to `CCOC(=O)C1CC(C)CC1=O` (stereo unspecified), the growth inhibition was 5.7% in assay [1]; -2.6% in assay [2]; -4.6% in assay [3]; -4.4% in assay [4]; 1.35% in assay [5]; 0.2% in assay [6].
In the case of `O=C(O)/C=C(/CC(=O)O)c1ccc(O)cc1`, the growth inhibition was -14.9% in assay [1]; -21.7% in assay [2]; -9.9% in assay [3]; -4.55% in assay [4]; -18.6% in assay [5]; -14.3% in assay [6].
Regarding `COc1ccc(C)cc1S(=O)(=O)c1ccc(C)cc1[N+](=O)[O-]`, the growth inhibition in assay [1] was 6.6%; in assay [2], -2.85%; in assay [3] it was 2.15%; in assay [4] it was 34.5%; in assay [5] it was 23.3%; in assay [6], -15.4%.
Take `Oc1ccc(C2=NNC(c3ccc(O)cc3)=NN2)cc1`: the growth inhibition in assay [1] was 12.7%; in assay [2], 11.9%; in assay [3] it was 17%; in assay [4], 21.1%; in assay [5], 12.8%; in assay [6], 10.1%.
Take `COc1ccc2c(c1)C/C(=C\c1ccc(O)c(OC)c1)C2=O`: the growth inhibition in assay [1] is -46.5%; in assay [2], -14%; in assay [3], -33.5%; in assay [4], -9.9%; in assay [5], 7.8%; in assay [6], -10.1%.
For `COc1ccc(/C(=N\NC(=O)C(=O)NN)C(c2ccc(OC)cc2)C2(O)C(=O)Nc3ccccc32)cc1` (stereo unspecified), the growth inhibition is -19.6% in assay [1]; -20.2% in assay [2]; -22.6% in assay [3]; -65.1% in assay [4]; 12.9% in assay [5]; -18.1% in assay [6].
Consider `COC(=O)c1ccc(NCc2cc(O)ccc2O)cc1O`, for which the growth inhibition was 88.5% (active) in assay [1]; 90.5% (active) in assay [2]; 83.7% (active) in assay [3]; 67.7% in assay [4]; 84.8% (active) in assay [5]; 91.5% (active) in assay [6].
In the case of `O=C(O)COc1ccccc1-c1ccccc1`, the growth inhibition in assay [1] is -34.4%; in assay [2], -13.7%; in assay [3], -10.6%; in assay [4], -48.5%; in assay [5], 1.55%; in assay [6], -8.6%.
`CCCCS(=O)(=O)Nc1cccc(C(=O)O)c1`: the growth inhibition is 2.85% in assay [1]; -9.1% in assay [2]; 20.9% in assay [3]; -17.4% in assay [4]; 39.8% in assay [5]; -7.15% in assay [6].
Consider `CCCCCCCCCc1cc(=O)c2ccc(OCc3ccccc3)cc2o1`, for which the growth inhibition is -42.5% in assay [1]; -28.6% in assay [2]; -21.1% in assay [3]; -11.2% in assay [4]; -28.6% in assay [5]; -42% in assay [6].
`CC(C)[O-].CC(C)[O-].O=c1cccccc1[O-].O=c1cccccc1[O-].[Ti+4]`: the growth inhibition is -13.2% in assay [1]; 0.9% in assay [2]; 14.2% in assay [3]; 10.8% in assay [4]; -1.5% in assay [5]; 22.4% in assay [6].
As to `CCCCCCCCSC#N`, the growth inhibition in assay [1] is 7.95%; in assay [2] it was -11%; in assay [3], -3.6%; in assay [4], 23.9%; in assay [5] it was 2%; in assay [6], -1.4%.
As for `CSCCC(O)C(=O)O` (stereo unspecified), the growth inhibition is 21.8% in assay [1]; -7.4% in assay [2]; 19.5% in assay [3]; 28.2% in assay [4]; -2.55% in assay [5]; 17% in assay [6].
In the case of `Cc1nc(CC#N)n[nH]1`, the growth inhibition in assay [1] was 24.5%; in assay [2], 18%; in assay [3], 17.1%; in assay [4] it was 11.3%; in assay [5] it was 24.8%; in assay [6], 19.7%.
Turning to `NC1=NN(c2ccccc2)C(=O)C1C(=O)C(=O)Nc1ccc(Cl)c(Cl)c1` (stereo unspecified), the growth inhibition was -6.4% in assay [1]; -23.8% in assay [2]; 11.8% in assay [3]; 0.15% in assay [4]; 12.2% in assay [5]; -6.2% in assay [6].
Take `O=[N+]([O-])c1ccc(-n2nnc3ccccc32)nc1`: the growth inhibition in assay [1] was -3.9%; in assay [2], -4.85%; in assay [3] it was -7.35%; in assay [4], -16.6%; in assay [5] it was 7.5%; in assay [6], -9.75%.
As for `CC1(CBr)COC(c2ccccc2)(C2CCCCC2)OC1` (stereo unspecified), the growth inhibition in assay [1] was -1.9%; in assay [2], -14.8%; in assay [3] it was -5.55%; in assay [4], -1.9%; in assay [5] it was -13.7%; in assay [6], 23.7%.
With `COC(=O)C1C(C)C1c1ccc2c(c1)OCO2` (stereo unspecified), the growth inhibition in assay [1] is 2.65%; in assay [2], 2.05%; in assay [3], -0.7%; in assay [4], -3.7%; in assay [5], -0.7%; in assay [6], -25.5%.
In the case of `C=C1C(=O)OC2CC3(CO3)C3C(O)C(O)CC3(C)CC12` (stereo unspecified), the growth inhibition in assay [1] is 2.4%; in assay [2] it was 2.45%; in assay [3] it was -14.2%; in assay [4], -13.6%; in assay [5], -42.5%; in assay [6] it was -70.7%.
In the case of `CCN(CC)C(C)(C)C(=O)/C=C/c1ccc(OC)cc1`, the growth inhibition was -11.6% in assay [1]; -15.2% in assay [2]; -33.3% in assay [3]; 12.7% in assay [4]; 9.65% in assay [5]; -18.4% in assay [6].
On to `CC(=O)CCc1ccc(OC(=O)C(Cl)Cl)cc1`, for which the growth inhibition was 27% in assay [1]; 12.1% in assay [2]; 18.7% in assay [3]; 13.8% in assay [4]; 13.9% in assay [5]; 29.6% in assay [6].
`CN(C)C(=S)/N=c1\ssc(=S)n1Cc1cccs1`: the growth inhibition in assay [1] was -11.1%; in assay [2], -19.5%; in assay [3], -19.6%; in assay [4] it was 6.75%; in assay [5], -9.4%; in assay [6], 12%.
For `O=S=C1SC2CCCCC2S1` (stereo unspecified), the growth inhibition in assay [1] is 2.75%; in assay [2], 4.15%; in assay [3] it was -5.4%; in assay [4], -9.05%; in assay [5] it was -9.45%; in assay [6], 8.1%.
Take `CCC(CC)C(=O)NC`: the growth inhibition in assay [1] was -4.25%; in assay [2] it was -5.2%; in assay [3] it was -3.5%; in assay [4], 2.2%; in assay [5] it was -0.85%; in assay [6], -1.8%.
For `Nc1nc(-c2ccc3c(ccc4ccccc43)c2)cs1`, the growth inhibition in assay [1] was 7.6%; in assay [2], 15.5%; in assay [3], 18.2%; in assay [4], -46.3%; in assay [5], 47.7%; in assay [6], 28.2%.
Regarding `CC(C)(C)c1cc(O)c(C(=O)O)cc1O`, the growth inhibition in assay [1] is 39.6%; in assay [2], 29.6%; in assay [3], 44.8%; in assay [4], 17.6%; in assay [5], -3.9%; in assay [6], 33.9%.
For `CC12CCC(=O)[C@@]1(C)CCCC2=O` (stereo partly specified), the growth inhibition was -13% in assay [1]; 5% in assay [2]; -23.1% in assay [3]; 6.8% in assay [4]; -6.9% in assay [5]; 5.05% in assay [6].
Consider `COC(=O)C(CCc1ccccc1[N+](=O)[O-])C(=O)OC`, for which the growth inhibition in assay [1] is 38.6%; in assay [2] it was 10.8%; in assay [3], 11.7%; in assay [4], -4.45%; in assay [5] it was 43%; in assay [6] it was 34.1%.
On to `CN(C)c1ccc(/C=N/NS(=O)(=O)c2ccc(N)cc2)cc1`, for which the growth inhibition is -4.4% in assay [1]; -9.95% in assay [2]; 18.8% in assay [3]; -3.45% in assay [4]; -32.2% in assay [5]; -12.6% in assay [6].
As to `CCCC(C)(C)COC(=O)Cc1ccccc1`, the growth inhibition in assay [1] is 40.3%; in assay [2], 42%; in assay [3], 55.9%; in assay [4], 23.8%; in assay [5] it was 23.6%; in assay [6], 46.2%.
On to `O=C1C=C2SCCN2C(=O)C1`, for which the growth inhibition in assay [1] is -5.9%; in assay [2] it was -33.8%; in assay [3], -9.15%; in assay [4], -2.85%; in assay [5], -5.85%; in assay [6], 14.9%.
In the case of `Nc1cn(C2CC(O)C(CO)O2)c(=O)[nH]c1=O` (stereo unspecified), the growth inhibition in assay [1] was 0%; in assay [2] it was -1.9%; in assay [3] it was -2.5%; in assay [4], 1%; in assay [5] it was -4.4%; in assay [6] it was -9.05%.
`CCCC(=O)C(C)C(=O)CC` (stereo unspecified): the growth inhibition in assay [1] was -52.1%; in assay [2] it was -26.9%; in assay [3], -15.7%; in assay [4], 4.3%; in assay [5] it was -6.8%; in assay [6], 0.5%.
In the case of `CCOC(=O)CCC(C#N)C(=O)OCC` (stereo unspecified), the growth inhibition in assay [1] is 0.45%; in assay [2] it was -3.9%; in assay [3], 9.3%; in assay [4] it was -10.2%; in assay [5] it was 27.6%; in assay [6], 6%.
Regarding `CCCCCOC(=O)CC(CC(=O)OCCCCC)C(=O)OCCCCC`, the growth inhibition in assay [1] was 14.3%; in assay [2], 5.15%; in assay [3], 14%; in assay [4] it was -3.8%; in assay [5], -28.6%; in assay [6], 1.75%.
Take `CCOC(=O)Cn1c(C)nc2nn(Cc3ccccc3)cc2c1=O`: the growth inhibition in assay [1] was -49.7%; in assay [2], -56.1%; in assay [3], -36.2%; in assay [4], -1.35%; in assay [5] it was -32.9%; in assay [6], -30.8%.
In the case of `O=c1[nH]c2cc([N+](=O)[O-])ccc2nc1/C=C(\O)c1ccc(Cl)cc1`, the growth inhibition is -23.2% in assay [1]; -22.8% in assay [2]; -20.1% in assay [3]; -9.15% in assay [4]; -12.2% in assay [5]; -36.7% in assay [6].
Consider `CC(=O)[O-].Cc1ccnc(NS(=O)(=O)c2ccc(N=Cc3ccccc3[O-])cc2)n1.Cc1ccnc(NS(=O)(=O)c2ccc(N=Cc3ccccc3[O-])cc2)n1.[Cu+2]`, for which the growth inhibition in assay [1] is 9%; in assay [2] it was 2%; in assay [3], 2.6%; in assay [4], 19.1%; in assay [5] it was 11.1%; in assay [6] it was 34.4%.
Regarding `O=C1c2cccc3cc([N+](=O)[O-])cc(c23)C(=O)N1Cc1ccco1`, the growth inhibition is 24.6% in assay [1]; 8.85% in assay [2]; 32.2% in assay [3]; 16.8% in assay [4]; 7.65% in assay [5]; 0.95% in assay [6].
Consider `O=C(OCc1ccccc1)c1ccc(Cl)cc1`, for which the growth inhibition in assay [1] is 22.9%; in assay [2] it was 5.7%; in assay [3], 20.6%; in assay [4] it was 15.2%; in assay [5] it was -1.65%; in assay [6], 4.4%.

The record behind these values is PubChem BioAssay (NCI).
